# From PubChem
# The list is not random: actives were taken first. Their share in the collection is about 11%.
# ALDH1A1 inh: ALDH1A1 (human) enzyme inhibition; 7.3% of 220,000 active; Potency, µM (highest dose often 75.3 µM), for inactives: top-dose activity, negative = inhibition, actives largely listed as inhibitors; AID 1030; Purified ALDH1A1, NADH fluorescence, propionaldehyde substrate; P00352;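 also: potency is read from the fitted curve at half-maximal effect; plate controls were no enzyme wells and a reference inhibitor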
# HPGD block: inhibitors of human 15-hydroxyprostaglandin dehydrogenase (HPGD); P15428; Potency, µM, for the others: at the highest dose activity change, negative = inhibition, most hits filed as inhibitors; 4.3% of 150,000 active; purified HPGD, NADH fluorescence kinetic, PGE2 substrate; AID 894; also: potency is read from the fitted curve at half-maximal effect
# Target sequence (P15428 whole entry, looked up): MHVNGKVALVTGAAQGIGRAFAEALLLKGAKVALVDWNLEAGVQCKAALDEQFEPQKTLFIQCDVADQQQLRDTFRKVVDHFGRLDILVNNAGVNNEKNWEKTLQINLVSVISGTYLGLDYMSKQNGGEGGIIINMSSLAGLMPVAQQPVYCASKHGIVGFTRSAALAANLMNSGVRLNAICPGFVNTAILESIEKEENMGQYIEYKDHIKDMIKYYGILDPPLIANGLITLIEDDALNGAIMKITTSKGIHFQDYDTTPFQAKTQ
#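 NADH formation kinetics: reaction with 30 uM PGE2 and 1 mM NAD+ (final), 20 nM enzyme, Tris-HCl pH 8 with Tween 20, after 15 min compound preincubation at room temperature. Fluorescence change, last versus first of five reads.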
# PNC inhibitor: inhibitors of perinucleolar compartment assembly | PC3M PTB-GFP, PNC prevalence imaging, 16 h; hits give low values | activity change (PNC), negative = inhibition, % at 10 µM | 3.1% of 140,000 active;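 active = readout at or below -70, meaning at least 70% loss of cells showing the perinucleolar compartment, a nuclear body marking cancer cells; inconclusive = readout between -30 and a set limit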;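 also: plate controls were DMSO wells for no effect and camptothecin positive control wells for full effect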
#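 Read-out is percentage of cells bearing a perinucleolar compartment, from automated 20x imaging of fixed, Hoechst-stained PC3M PTB-GFP cells. Cells were seeded 4 h, then exposed 16 h to compound (23 nl of library stock) in duplicate plates.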
# Active calls of the source: *; ? = inconclusive; nt = not tested or not shown; [ ] = remark or other dose. Unless noted, calls follow the shape of the dose curve; as a rule, active = well fitted inhibition curve with a large enough effect (not every such curve was filed as active); inconclusive = small, poorly fitted or top-dose-only effect, or another doubt; inactive = no such curve, though single readings can be large or run the other way. Unless noted, % is scaled to controls: 0 for no effect and ±100 for the full control effect.
SMILES,ALDH1A1 inh,HPGD block,PNC inhibitor
Cc1ccccc1NC(=O)CCC(=O)OCC(=O)c1cccc([N+](=O)[O-])c1,-13.6%,nt,nt
CC1(C)NC(=O)N(CC(O)COC2CCCCC2)C1=O (configuration not stated),-3.0%,0.0%,25.7
O=C(Oc1ccccc1OC(=O)N1CCOCC1)N1CCOCC1,4.2%,4.6%,12.8
CCOC(=O)c1sc(S(C)=O)c2c1CCc1conc1-2 (configuration not stated),4.47µM*,nt,nt
CCOC(=O)c1ccc(NC(=O)C(C)NS(=O)(=O)c2ccc(OC)cc2)cc1 (configuration not stated),14.1µM*,?,41.7
O=C(N/N=C/C(Br)=C\c1ccccc1)c1ccc2nc[nH]c2c1,?,-27.1%,?
COC(=O)/C=C/c1cc(O)ccc1O,28.2µM*,nt,nt
CCOc1ccc(NC(=O)c2ccccc2CO)cc1,7.4%,-5.6%,9.2
CCOC(=O)c1c(CC(C)C)csc1NC(C)=O,10.2%,-3.6%,40.8
Clc1ccc(OCc2nc(-c3ccc(Br)o3)no2)cc1,4.1%,-6.3%,3.8
COC(=O)c1ccc(COC(=O)CCC(=O)c2cccs2)cc1,2.9%,-7.3%,-28.5
COc1ccccc1NC(C)C(=O)Nc1ccc(C(C)=O)cc1 (configuration not stated),?,-17.0%,-21.7
Cc1ccc(CN(Cc2ccco2)S(=O)(=O)c2ccc(S(=O)(=O)NCC3CCCO3)cc2)cc1 (configuration not stated),0.1%,-8.1%,31.6
O=C(CCC1CCCCC1)Nc1ccccc1-c1ccccc1,?,-15.7%,?
N=C(CC(O)COc1ccccc1-c1ccccc1)N1CCCCC1 (configuration not stated),-3.1%,nt,nt
CN(C)Cc1ccccc1-c1nccc(NC2CC2)n1,9.4%,-0.7%,nt
COc1ccc(CNc2cc(-c3cccnc3)ncn2)c(OC)c1,-7.1%,nt,nt
CCOc1ccccc1NC(=S)N(Cc1cc2ccc(C)cc2[nH]c1=O)CC1CCCN1CC (configuration not stated),0.8%,-6.3%,-11.9
COC(=O)c1ccc(C(NC(=O)OCc2ccccc2)/C(=C/[C@@H](C)C(=O)NCc2cc(C)on2)c2cccnc2)cc1 (some centres not stated),0.8%,-6.3%,nt
c1ccc(CSc2nnc(SCc3ccccn3)s2)nc1,8.7%,-3.8%,-20.1
O=C(NC1CCCCCCC1)c1ccccc1-c1ccccc1,?,-1.2%,-113.4*
COc1ccc(C(=O)OC2CC3CC[C@H](C2)N3C(C)=O)cc1OC (some centres not stated),8.7%,-0.2%,nt
N=C(N)SCCCN,5.3%[13.5 µM],-7.7%,nt
COc1cc(/C=C/C(=O)OCC(=O)NC2CCS(=O)(=O)C2)ccc1O (configuration not stated),-12.5%,-19.9%,5.5
Cc1c(NC(=O)COC(=O)c2ccc[nH]c2=O)c(=O)n(-c2ccccc2)n1C,-5.0%,-9.9%,-3.8
SMILES,ALDH1A1 inh,HPGD block,PNC inhibitor
CC(=O)Nc1c(Br)cc(N2C(=O)CCC2=O)cc1Br,-13.1%,0.8%,21.5
COc1cc(/C=C2\C(=O)ON=C2c2ccccc2)cc(OC)c1OC,?,14.1µM*,?
COc1cccc(-c2cncnc2NC2CCNCC2)c1,-6.5%,nt,nt
Cn1c(=O)c2c(nc(N3CCCCC3)n2CCSc2nc3ccccc3s2)n(C)c1=O,28.2µM*,-10.6%,28.6
COc1ccc(Cl)cc1NC(=O)NC(C)C,-3.8%,nt,nt
COc1ccc(NC(=O)C(NC(=O)CC2NC(=O)NC2=O)c2ccccc2)cc1 (configuration not stated),7.7%,-3.4%,-115.1*
COC(=O)N1CCC2(CCCN(Cc3ccccc3)C2)CC1,?,-2.3%,nt
COc1ccc(N2CCN(C(=O)c3ccc(-n4nc(C)cc4C)cc3)CC2)cc1,3.1%,-8.7%,19.8
Cc1ccc(C2CC(=O)Nc3cc4c(cc32)OCO4)o1 (configuration not stated),14.3%,2.2%,-17.6
COc1ccccc1CNC(=S)NC1CCCC1,4.9%,-23.1%,2.4
Cc1ccc(CNC(=O)CCNS(=O)(=O)c2ccc(C)cc2)cc1,14.1µM*,-7.1%,5.4
COc1cc2cc(C(c3nnnn3C3CCCC3)N3CCCCC3)c(=O)[nH]c2cc1OC (configuration not stated),?,-21.7%,31.6
COc1ccccc1C(=O)Nc1ccc(S(=O)(=O)N2CCc3ccccc32)cc1,?,-19.9%,1.6
CCOc1ccc(C(=O)NC(=S)NC2CCCC2)cc1[N+](=O)[O-],12.6µM*,-11.3%,?
CC(C)(C)n1nnnc1C(c1cccs1)N1CCN(C(=O)c2ccco2)CC1 (configuration not stated),-11.1%,-8.4%,1.5
Cc1ccc(C(=O)CC2(O)C(=O)N(C)c3ccccc32)o1 (configuration not stated),25.1µM*,-27.2%,?
C=CCNC(=O)C(=O)NCCOc1ccccc1Cl,8.3%,-18.3%,-23.0
Cn1nc(-c2ccccc2)c(CN2CCN(c3ncccn3)CC2)c1Cl,0.9%,nt,nt
C=CCSC1=N/C(=C/c2ccsc2)C(=O)N1c1ccccc1,?,-14.9%,-7.2
O=[N+]([O-])c1cccc(C(=Nc2ccccc2)NO)c1,-13.9%,-12.8%,16.2
Cc1ccc(-n2c(C)n[nH]c2=S)cc1,11.0%,-15.7%,29.1
Cc1c(Cl)cccc1NC(=O)CNCc1ccccc1F,-0.2%,nt,nt
CC(C)Nc1nc(Cl)nc(N(C#N)CN2C(=O)c3ccccc3S2(=O)=O)n1,22.4µM*,nt,nt
N#Cc1ccc(CN2CC3(CCN(C(=O)c4ccncc4)CC3)C2)cc1,4.8%,-2.6%,nt
C[C@H](CCC(=O)O)[C@H]1CC[C@@H]2[C@H]3[C@@H](C[C@@H](O)[C@]21C)[C@]1(C)CC[C@H](O)C[C@@H]1C[C@@H]3O,1.0%[13.5 µM],-1.9%,nt
SMILES,ALDH1A1 inh,HPGD block,PNC inhibitor
ClC(Cl)(c1nnnn1-c1ccccc1)c1nnnn1-c1ccccc1,1.12µM*,3.16µM*,?
CCC1OC(=O)C(C)[C@@H](O[C@H]2C[C@@](C)(OC)C(O)C(C)O2)C(C)[C@@H](O[C@@H]2OC(C)CC(N(C)C)C2O)[C@](C)(O)CC(C)/C(=N\OCOCCOC)[C@H](C)C(O)[C@]1(C)O (some centres not stated),-1.2%,-1.9%,nt
O=C(c1ccccc1)C1CN(Cc2ccccc2)CCC1(O)c1ccccc1 (configuration not stated),0.224µM*,nt,nt
CCOC(=O)C1CCN(S(=O)(=O)c2ccc(C(C)=O)cc2)CC1,-1.2%,-12.5%,-100.0*
O=C1OCCN1/N=C\c1ccc([N+](=O)[O-])o1,-6.1%[20.9 µM],-12.3%,nt
CCOC(=O)C1CCCCN1Cc1cc(OC)ccc1OC (configuration not stated),15.8µM*,-5.4%,20.8
CCn1c(N)c(C(=O)NCc2ccc3c(c2)OCO3)sc1=S,20µM*,15.8µM*,?
CC(C)c1ccc(N(C(=O)c2csnn2)C(C(=O)NC(C)(C)C)c2ccncc2)cc1 (configuration not stated),2.24µM*,-13.4%,-27.0
Cn1c(SCc2nnc(-c3ccccc3Br)o2)nc2sc3c(c2c1=O)CCC3,-11.1%,8.91µM*,-29.6
Cc1ccc(C)c(NS(=O)(=O)c2cc(C(=O)O)ccc2Cl)c1,-3.7%,-5.5%,nt
O=C(Nc1ccc(Cl)c(Cl)c1)N1CCSC1c1ccco1 (configuration not stated),5.01µM*,22.4µM*,12.5
Cc1cc(NC(=O)CSc2nnc(CNc3ccc(F)cc3)n2C2CCCCC2)no1,2.6%,-15.7%,?
Cc1cc(C)c(S(=O)(=O)N2CCCOC2CNC(=O)C(=O)NCCc2c[nH]c3ccccc23)c(C)c1 (configuration not stated),-25.1%,-8.4%,-5.0
CC(C)CCN1CCNC(=O)C1CC(=O)Nc1ccc(F)cc1 (configuration not stated),17.8µM*,-14.2%,27.2
O=S(=O)(c1ccc(S(=O)(=O)N(Cc2cccs2)CC2CCCO2)cc1)N1CCCCC1 (configuration not stated),7.94µM*,-3.9%,?
O=C(N[C@@H](c1ccccc1)[C@@H]1C[C@H]1C(=O)NCc1ccccc1)OCc1ccccc1,?,-2.5%,nt
Cc1ccc(SCCOCCN2CCc3ccccc3C2)cc1,-11.6%,0.6%,-12.3
